Structures are written as SMILES. Out of some 330,000 compounds screened, about 10,000 (3%) were called active. What follows is part of a selection rich in actives, with near analogues and random picks from the rest. Unmarked numbers belong to inactive results.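 Rule for the calls: active = inhibition of at least 50% at 8 µM in the primary screen; inactive = the rest.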

Sequence of Protein Mdm4 (Homo sapiens) + E3 ubiquitin-protein ligase Mdm2 (Homo sapiens) (O15151 whole entry, looked up): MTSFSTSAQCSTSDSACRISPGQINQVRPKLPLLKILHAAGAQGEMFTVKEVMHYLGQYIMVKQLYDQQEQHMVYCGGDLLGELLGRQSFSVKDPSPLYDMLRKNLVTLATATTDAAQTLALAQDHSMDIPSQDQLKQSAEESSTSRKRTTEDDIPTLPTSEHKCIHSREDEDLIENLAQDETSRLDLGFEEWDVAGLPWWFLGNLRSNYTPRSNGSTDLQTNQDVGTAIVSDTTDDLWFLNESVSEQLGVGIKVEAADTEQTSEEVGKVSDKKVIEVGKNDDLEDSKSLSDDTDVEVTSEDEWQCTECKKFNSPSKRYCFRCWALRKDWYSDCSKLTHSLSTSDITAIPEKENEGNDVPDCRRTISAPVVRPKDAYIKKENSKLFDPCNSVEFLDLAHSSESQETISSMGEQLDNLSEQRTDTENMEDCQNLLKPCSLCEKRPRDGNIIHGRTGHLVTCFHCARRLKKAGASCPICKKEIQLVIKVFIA
Sequence of Protein Mdm4 (Homo sapiens) + E3 ubiquitin-protein ligase Mdm2 (Homo sapiens) (Q00987 whole entry, looked up): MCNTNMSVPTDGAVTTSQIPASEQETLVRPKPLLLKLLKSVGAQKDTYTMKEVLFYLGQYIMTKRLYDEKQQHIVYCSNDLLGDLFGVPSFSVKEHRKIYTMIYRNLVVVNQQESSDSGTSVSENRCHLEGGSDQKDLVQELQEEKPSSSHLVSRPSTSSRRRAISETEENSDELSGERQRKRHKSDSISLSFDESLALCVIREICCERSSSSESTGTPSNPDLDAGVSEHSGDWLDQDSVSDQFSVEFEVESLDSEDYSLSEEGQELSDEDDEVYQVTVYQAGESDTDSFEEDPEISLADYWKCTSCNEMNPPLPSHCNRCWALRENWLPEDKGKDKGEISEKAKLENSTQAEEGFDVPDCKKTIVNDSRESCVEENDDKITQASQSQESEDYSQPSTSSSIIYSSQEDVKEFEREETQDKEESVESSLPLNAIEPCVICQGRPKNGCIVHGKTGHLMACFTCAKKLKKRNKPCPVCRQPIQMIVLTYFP

This assay concerns the target Protein Mdm4 (Homo sapiens) + E3 ubiquitin-protein ligase Mdm2 (Homo sapiens) (UniProt O15151+Q00987). Kind of assay: disruptors of Mdm2/MdmX RING complex – cell-based, luminescence, split luciferase, SaOS-2, uHTS, primary screen (AID 485346). The conditions noted are these: SaOS-2 split-luciferase Mdm2/MdmX complementation, at 8 µM, stronger effect = higher value.
As usually defined, the inhibition is the change of the read-out against control, counted positive when it falls. Regarding `CCCC(O)(CCC)C(=O)NN(C(=O)CCl)c1cccc(C)c1`, the inhibition is 94% (active).
Turning to `COc1ccc2c(c1)O/C(=C\c1ccccc1O)C2=O`, the inhibition is -152%.
Regarding `CCOC(=O)Nc1ccc2c(c1)N(C(=O)CCN1CCN(CCO)CC1)c1ccccc1CC2`, the inhibition is -8.36%.
For the compound `O=c1[nH]c(CN2CCOCC2)nc2cc(Cl)ccc12`, the inhibition is -2.08%.
Take `CC(C)Oc1ccc(S(=O)(=O)N2CCOCC2)cc1NC(=O)C1CCCC1`: the inhibition is -52.3%.
Regarding `CC1CCCN(c2ccc(C(=O)NCCc3ccccc3)cn2)C1` (stereo not drawn), the inhibition was -61.6%.
Regarding `Oc1ccc(Br)cc1/C=N/Nc1ccccn1`, the inhibition is 84.7% (active).
As for `CCCSc1ccc([C@H]2N[C@@](Cc3ccccc3)(C(=O)OC)[C@H]3C(=O)N(C)C(=O)[C@@H]23)cc1`, the inhibition was 42.6%.
On to `O=C(NCc1ccccc1CN1CCCC1)C1CCN(S(=O)(=O)c2ccc(Cl)cc2)CC1`, for which the inhibition was 3.2%.
On to `CCn1nc(C)c(CNC(=O)C2CCC(=O)N(Cc3cccc(F)c3)C2)c1C` (stereo not drawn), for which the inhibition was 28.2%.
As for `O=C1NC(c2cc3c(cc2Cl)OCO3)Oc2ccccc21` (stereo not drawn), the inhibition was 2.99%.
As for `Cc1ccc(S(=O)(=O)NCC(=O)Nc2ccc3c(c2)OCCO3)cc1`, the figure is 10%; as for `CCC1(CC)NC(=O)N(CC(=O)OCC(=O)c2cc(C)c(C)cc2C)C1=O`, 22.7%.
As for `Cc1nc2ccccc2nc(C)c1=NOCc1ccc(Cl)cc1Cl`, the figure is 22.9%; as for `CCC1(C)NC(=O)N(CC(=O)N2CCN(c3cccc(Cl)c3)CC2)C1=O` (stereo not drawn), 13.3%; as for `CN(C)S(=O)(=O)c1ccc(N2CCCC2)c(C(=O)Nc2ccc(Br)cc2F)c1`, 16.4%.
With `CC1CCN(CC(=O)Nc2nccs2)CC1`, the inhibition is 32.3%.
In the case of `CCOC(=O)c1cnn(Cc2ccccc2Cl)c1N`, the inhibition was -23.4%.
In the case of `CC(=O)N/C(=C\c1ccccc1)C(=O)OC(C)C(=O)N(C)c1ccccc1` (stereo not drawn), the inhibition is 19.3%.
On to `FC(F)(F)c1ccc(CN2C[C@@H]3C(c4ccccc4)C4(c5ccccc5)CC3(C4)[C@H]2c2ccccc2)cc1` (stereo partly drawn), for which the inhibition is 93.9% (active).
`CCc1ccc(-n2c(SCc3cc(=O)n4cc(Br)ccc4n3)nc3[nH]ncc3c2=O)cc1`: the inhibition was 41.3%.
As to `O=C(NC1C2CC3CC(C2)CC1C3)c1ccc(N2CCNCC2)c([N+](=O)[O-])c1` (stereo not drawn), the inhibition is 34.8%.
As for `COc1cc(C(C)=O)ccc1OC(C)C(=O)Nc1ccc(S(=O)(=O)N2CCCC2)cc1` (stereo not drawn), the figure is 9.67%; as for `Cc1nc(-c2ccccc2)cn2c1nc1ccccc12`, 14.8%.
For `Cc1cc(C)nc(N2CCC(C(=O)Nc3ccc4c(c3)OCCO4)CC2)n1` the value was 15.6%; for `Cc1ccccc1OCC(=O)Nc1ccc(S(=O)(=O)N2CCOCC2)cc1`, -21.2%; for `O=C(Nc1ccc(C(=O)N2CCOCC2)cc1)Nc1cccc(C(F)(F)F)c1`, 54.6% (active).
For the compound `O=C(Cn1ccc2cc(S(=O)(=O)N3CCCC3)ccc21)NCc1ccccc1`, the inhibition is 12.6%.
For `COc1cc(/C=C2/SC(=S)N(Cc3ccccc3)C2=O)cc(OC)c1O` the value was 11.8%; for `CCCNc1c(N)c(=O)c1=O`, 12.6%.
As for `C=CCN(CC=C)S(=O)(=O)c1ccc(C(=O)Nc2nc3c(s2)CCc2ccccc2-3)cc1`, the inhibition was 58.5% (active).
Take `CC(C)(C)CC(C)(C)NCC(O)COCCOc1ccc(Br)cc1` (stereo not drawn): the inhibition is 65.4% (active).
For `C=CCn1c(SCC(=O)NCC2CCCO2)nc2sc(C)c(C)c2c1=O` (stereo not drawn) the value was 2.91%.
For the compound `Cc1nc(Nc2ccccc2F)c2nnn(Cc3ccccc3Cl)c2n1`, the inhibition is 4.88%.
With `CC(NC(=O)Nc1ccccc1)C(c1cccs1)N1CCN(c2ccccc2)CC1` (stereo not drawn), the inhibition was 58.6% (active).
With `O=C(CNC1CCCCC1)NCC1(c2ccccc2)CCCC1`, the inhibition is 2.11%.
On to `COc1ccc(OCC(=O)Nc2ccc(NC(=O)c3ccco3)c(C)c2)cc1`, for which the inhibition is -0.739%.
In the case of `O=C1NC[C@@H](c2ccccc2)OC(=O)[C@H](Cc2ccc(F)cc2)CC/C=C/C[C@H]1CC(=O)N(CCO)Cc1ccccc1`, the inhibition is 59.7% (active).
On to `COC(=O)c1sccc1NC(=S)Nc1ccc(C)cc1`, for which the inhibition is -1.32%.
As for `CCCn1c(C)cc(-c2csc(NC(=O)CCc3nc4ccccc4c(=O)[nH]3)n2)c1C`, the inhibition was 13.7%.
As to `C=CCn1c(C23CC4CC(CC(C4)C2)C3)n[nH]c1=S`, the inhibition was 9.22%.
With `COCCC(=O)Nc1ccc2c(c1)CN(C(=O)CCOC)CC2`, the inhibition is 8.33%.
Turning to `COc1ccc(CCOC2OC(CO)C(OC(=O)/C=C/c3ccc(O)c(OC)c3)C(O[C@H]3O[C@@H](C)[C@H](O)[C@@H](O)[C@H]3O)C2O)cc1O` (stereo partly drawn), the inhibition is -29.1%.
In the case of `COc1cccc(CNC(=O)c2nnn(CC(=O)Nc3cc(C)ccc3C)c2N)c1`, the inhibition was 5.26%.
For `O=C(OCC(=O)N1CCCCCC1)c1ccc(Cl)nc1` the value was 0.359%.
On to `COc1cc(OC)cc(C(=O)NC2CCN(C(=O)N3c4ccccc4Sc4ccccc43)CC2)c1`, for which the inhibition was 9.25%.
Consider `Cc1cc(NC(=O)/C=C/C(=O)N(CC(=O)NC2CCCC2)c2ccc(F)cc2)no1`, for which the inhibition is -19.5%.
Turning to `O=C(COC(=O)c1ccccc1Cl)NC1CCCCCCC1`, the inhibition is 4.18%.
For `CCc1ccc(-c2cc3c(=O)n(CC(=O)NCCCN4CCN(Cc5ccccc5)CC4)nc(C)n3n2)cc1` the value was 97.4% (active).
Turning to `C=CCOc1ccc(/C=C/C(=O)OC(C)C(=O)Nc2ccc(NC(C)=O)cc2)cc1` (stereo not drawn), the inhibition was 4.16%.
As for `CCCN(CCC)S(=O)(=O)c1ccc(C(=O)NNC(=O)c2cc(OC)c(OC)c(OC)c2)cc1`, the figure is -7.78%; as for `O=C(Nc1cc(Cl)ccc1N1CCOCC1)c1ccc(N2CCCC2=O)cc1`, 12.9%.
With `Cc1ccc(S(=O)(=O)N(C)c2ccc(OCC(=O)OCc3ccc(C#N)cc3)cc2)cc1`, the inhibition is 1.14%.
